Holding throughout (experiment): DAPPL (digital affinity profiling via proximity ligation, sequencing); 10 mM Tris-HCl pH 7.5, 50 mM NaCl, 1 mM DTT, 4% glycerol, room temperature, 30 min; GST-TFs on glutathione beads, 16-mer random dsDNA library, 0.1% formaldehyde crosslink after washing; high values mean tight binding
Holding throughout (settings): protein: recombinant; tags: N-terminal GST; dsDNA, one strand shown

In one assay the target is T1, FLI1 (Homo sapiens, UniProt Q01543 1-452).
T1 sequence: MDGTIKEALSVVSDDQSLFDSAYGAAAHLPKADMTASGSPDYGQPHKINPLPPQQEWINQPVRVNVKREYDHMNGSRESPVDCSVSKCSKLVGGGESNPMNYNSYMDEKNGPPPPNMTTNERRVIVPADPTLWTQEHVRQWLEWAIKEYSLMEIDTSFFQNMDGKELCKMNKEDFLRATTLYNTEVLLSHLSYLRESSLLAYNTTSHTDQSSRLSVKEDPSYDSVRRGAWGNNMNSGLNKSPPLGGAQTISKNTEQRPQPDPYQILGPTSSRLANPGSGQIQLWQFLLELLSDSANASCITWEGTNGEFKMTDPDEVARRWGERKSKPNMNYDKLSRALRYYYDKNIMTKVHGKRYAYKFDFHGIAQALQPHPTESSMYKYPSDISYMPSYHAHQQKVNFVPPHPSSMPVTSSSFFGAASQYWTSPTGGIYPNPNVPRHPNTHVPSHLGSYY
The method in brief:
(§1)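 After expression in yeast as GST fusions, human transcription factors were bound to glutathione beads, DNA-barcoded and mixed with a tag-only sample. The pools were incubated with 200 nmole of a 16-mer random double-stranded DNA library in Tris/NaCl/DTT/glycerol buffer (30 min, room temperature), washed and crosslinked with 0.1% formaldehyde. Proximity ligation with BsaI/T4 ligase ran for 1 h at 37 °C, before PCR amplification and sequencing on an Illumina NextSeq500. Binding signal is a hexamer's read frequency for a factor divided by its frequency for the tag-only sample.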

Another assay deals with T2, ELK1 (Homo sapiens, UniProt P19419 1-428).
T2 sequence: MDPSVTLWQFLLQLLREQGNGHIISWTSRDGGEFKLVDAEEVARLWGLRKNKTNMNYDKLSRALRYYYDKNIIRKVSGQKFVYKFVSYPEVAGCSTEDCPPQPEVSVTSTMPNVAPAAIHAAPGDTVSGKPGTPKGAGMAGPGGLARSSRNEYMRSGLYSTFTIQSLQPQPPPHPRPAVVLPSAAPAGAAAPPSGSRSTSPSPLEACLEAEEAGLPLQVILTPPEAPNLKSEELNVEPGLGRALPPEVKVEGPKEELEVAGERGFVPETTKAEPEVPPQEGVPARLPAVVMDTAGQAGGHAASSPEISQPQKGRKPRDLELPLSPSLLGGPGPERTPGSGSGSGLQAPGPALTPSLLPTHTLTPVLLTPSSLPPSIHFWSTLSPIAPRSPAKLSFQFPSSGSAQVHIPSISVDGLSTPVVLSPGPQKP
The essentials:
as §1

In the next assay the target is T3, GABPA (Homo sapiens, UniProt Q06546 1-454).
T3 sequence: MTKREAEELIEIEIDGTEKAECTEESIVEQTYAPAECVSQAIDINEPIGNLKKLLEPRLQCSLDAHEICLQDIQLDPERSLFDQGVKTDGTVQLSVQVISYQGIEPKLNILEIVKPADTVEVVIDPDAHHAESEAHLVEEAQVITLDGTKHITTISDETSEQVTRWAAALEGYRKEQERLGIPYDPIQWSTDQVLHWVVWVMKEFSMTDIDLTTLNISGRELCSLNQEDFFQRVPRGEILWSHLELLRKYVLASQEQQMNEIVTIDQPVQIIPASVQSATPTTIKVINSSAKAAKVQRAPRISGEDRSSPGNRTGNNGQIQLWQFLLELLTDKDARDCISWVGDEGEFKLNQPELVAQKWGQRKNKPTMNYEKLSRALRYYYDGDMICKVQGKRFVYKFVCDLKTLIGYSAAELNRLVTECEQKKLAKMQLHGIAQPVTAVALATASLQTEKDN
The method in brief:
as §1

A further assay addresses T4, ERG (Homo sapiens, UniProt P11308 1-479).
T4 sequence: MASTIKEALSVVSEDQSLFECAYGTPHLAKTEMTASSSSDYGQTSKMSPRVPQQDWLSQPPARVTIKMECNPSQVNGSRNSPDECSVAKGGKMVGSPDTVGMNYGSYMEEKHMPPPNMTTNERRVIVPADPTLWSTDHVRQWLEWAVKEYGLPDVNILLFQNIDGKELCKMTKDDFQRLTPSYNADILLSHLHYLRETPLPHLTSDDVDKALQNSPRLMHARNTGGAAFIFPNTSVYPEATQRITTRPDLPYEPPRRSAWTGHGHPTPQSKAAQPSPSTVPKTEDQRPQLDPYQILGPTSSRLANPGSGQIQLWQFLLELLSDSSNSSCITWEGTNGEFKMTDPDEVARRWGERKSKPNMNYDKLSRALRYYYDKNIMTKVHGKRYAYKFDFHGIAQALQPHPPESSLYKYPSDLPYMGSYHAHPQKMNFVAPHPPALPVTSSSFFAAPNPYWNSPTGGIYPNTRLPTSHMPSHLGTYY
The method in brief:
as §1

In another assay the target is ELF1 (Homo sapiens, UniProt P32519 1-619). The method in brief:
as §1

In the next assay the target is T5, EHF (Homo sapiens, UniProt Q9NZC4 1-300).
T5 sequence: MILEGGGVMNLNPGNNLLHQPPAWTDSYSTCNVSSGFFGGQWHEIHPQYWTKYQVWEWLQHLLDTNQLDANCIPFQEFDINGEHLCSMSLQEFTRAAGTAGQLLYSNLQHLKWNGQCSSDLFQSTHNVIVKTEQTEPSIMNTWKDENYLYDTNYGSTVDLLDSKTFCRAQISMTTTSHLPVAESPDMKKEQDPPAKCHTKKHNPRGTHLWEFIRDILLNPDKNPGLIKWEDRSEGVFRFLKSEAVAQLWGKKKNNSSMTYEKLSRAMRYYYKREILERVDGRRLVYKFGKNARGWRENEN
The method in brief: as §1

The target of the next assay is SPIB (Homo sapiens, UniProt Q01892 1-262). The essentials: as §1
In another assay the target is T6, ELK3 (Homo sapiens, UniProt P41970 1-407).
T6 sequence: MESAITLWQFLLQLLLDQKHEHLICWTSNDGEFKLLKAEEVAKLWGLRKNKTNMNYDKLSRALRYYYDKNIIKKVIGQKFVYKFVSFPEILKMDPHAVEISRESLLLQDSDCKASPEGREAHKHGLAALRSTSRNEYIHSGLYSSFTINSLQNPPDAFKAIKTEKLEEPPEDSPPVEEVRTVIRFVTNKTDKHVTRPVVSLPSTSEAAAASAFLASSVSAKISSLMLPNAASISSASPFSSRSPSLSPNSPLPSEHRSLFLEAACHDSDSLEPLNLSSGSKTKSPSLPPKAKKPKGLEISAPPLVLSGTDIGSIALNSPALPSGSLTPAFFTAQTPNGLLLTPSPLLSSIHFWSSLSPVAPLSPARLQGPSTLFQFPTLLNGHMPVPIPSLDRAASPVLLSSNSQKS
The essentials: as §1

In the next assay the target is SPI1 (Homo sapiens, UniProt P17947 1-270). The method in brief:
as §1

Sequence of SPIB (Q01892 whole entry): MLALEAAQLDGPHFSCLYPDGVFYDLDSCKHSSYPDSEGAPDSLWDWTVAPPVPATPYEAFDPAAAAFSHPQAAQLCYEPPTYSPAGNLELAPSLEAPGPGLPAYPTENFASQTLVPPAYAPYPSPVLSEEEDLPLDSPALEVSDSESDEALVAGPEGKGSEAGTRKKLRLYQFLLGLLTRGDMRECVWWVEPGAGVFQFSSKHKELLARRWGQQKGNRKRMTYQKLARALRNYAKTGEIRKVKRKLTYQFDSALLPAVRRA
Sequence of ELF1 (P32519 whole entry): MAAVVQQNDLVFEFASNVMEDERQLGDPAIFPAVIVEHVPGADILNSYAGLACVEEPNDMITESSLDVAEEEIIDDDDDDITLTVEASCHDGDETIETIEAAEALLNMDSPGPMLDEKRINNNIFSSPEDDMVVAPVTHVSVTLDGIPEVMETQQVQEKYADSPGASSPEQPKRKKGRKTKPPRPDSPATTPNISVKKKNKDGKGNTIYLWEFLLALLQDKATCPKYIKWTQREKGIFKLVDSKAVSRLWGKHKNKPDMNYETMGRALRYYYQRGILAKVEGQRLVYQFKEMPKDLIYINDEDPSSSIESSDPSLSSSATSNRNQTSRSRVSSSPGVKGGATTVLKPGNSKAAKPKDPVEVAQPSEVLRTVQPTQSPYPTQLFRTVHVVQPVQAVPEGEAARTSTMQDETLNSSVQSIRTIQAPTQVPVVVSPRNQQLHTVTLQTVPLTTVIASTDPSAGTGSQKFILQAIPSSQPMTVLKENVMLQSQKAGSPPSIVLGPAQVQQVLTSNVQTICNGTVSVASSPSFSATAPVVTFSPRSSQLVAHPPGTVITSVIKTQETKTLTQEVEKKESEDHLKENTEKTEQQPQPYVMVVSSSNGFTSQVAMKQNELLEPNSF

Take ACACCC: the binding signal is 1.18 fold enrichment (6-mer frequency, TF over GST control) in the assay with FLI1; 1.16 fold enrichment (6-mer frequency, TF over GST control) with ELK1; 1.16 fold enrichment (6-mer frequency, TF over GST control) in the assay with GABPA; 1.11 fold enrichment (6-mer frequency, TF over GST control) in the assay with ERG; 1.09 fold enrichment (6-mer frequency, TF over GST control) in the assay with ELF1; 1.11 fold enrichment (6-mer frequency, TF over GST control) in the assay with EHF. In addition, the binding signal with SPIB is 1.17 fold enrichment (6-mer frequency, TF over GST control); in the assay with ELK3, 1.08 fold enrichment (6-mer frequency, TF over GST control).
As for TGCTTA, the binding signal is 1.04 fold enrichment (6-mer frequency, TF over GST control) with FLI1; 1.06 fold enrichment (6-mer frequency, TF over GST control) with ELK1; 1.21 fold enrichment (6-mer frequency, TF over GST control) with GABPA; 1.15 fold enrichment (6-mer frequency, TF over GST control) in the assay with ERG; 1.13 fold enrichment (6-mer frequency, TF over GST control) in the assay with ELF1; 1.08 fold enrichment (6-mer frequency, TF over GST control) with EHF. Besides, the binding signal is 1.06 fold enrichment (6-mer frequency, TF over GST control) in the assay with SPIB and 1 fold enrichment (6-mer frequency, TF over GST control) with ELK3.
In the case of CCTGTG, the binding signal was 1.06 fold enrichment (6-mer frequency, TF over GST control) with FLI1; 1.24 fold enrichment (6-mer frequency, TF over GST control) with ELK1; 1.08 fold enrichment (6-mer frequency, TF over GST control) with GABPA; 1.21 fold enrichment (6-mer frequency, TF over GST control) with ERG; 1.11 fold enrichment (6-mer frequency, TF over GST control) with ELF1; 1.04 fold enrichment (6-mer frequency, TF over GST control) with SPI1. Also, the binding signal in the assay with SPIB is 1.18 fold enrichment (6-mer frequency, TF over GST control); with ELK3, 1.01 fold enrichment (6-mer frequency, TF over GST control).
With CAATCA, the binding signal was 1.11 fold enrichment (6-mer frequency, TF over GST control) with FLI1; 1.11 fold enrichment (6-mer frequency, TF over GST control) with ELK1; 1.24 fold enrichment (6-mer frequency, TF over GST control) with GABPA; 1.14 fold enrichment (6-mer frequency, TF over GST control) with ERG; 1.19 fold enrichment (6-mer frequency, TF over GST control) with ELF1; 1.08 fold enrichment (6-mer frequency, TF over GST control) in the assay with SPI1. The binding signal with SPIB is 1.1 fold enrichment (6-mer frequency, TF over GST control); with ELK3, 1.05 fold enrichment (6-mer frequency, TF over GST control).
Regarding ATTAGC, the binding signal with FLI1 was 1.17 fold enrichment (6-mer frequency, TF over GST control); with ELK1, 1.08 fold enrichment (6-mer frequency, TF over GST control); in the assay with GABPA it was 1.08 fold enrichment (6-mer frequency, TF over GST control); with ERG, 1.15 fold enrichment (6-mer frequency, TF over GST control); with ELF1, 1.11 fold enrichment (6-mer frequency, TF over GST control); with EHF, 1.07 fold enrichment (6-mer frequency, TF over GST control). The binding signal with SPIB was 1.03 fold enrichment (6-mer frequency, TF over GST control); with ELK3, 1.09 fold enrichment (6-mer frequency, TF over GST control).
For the sequence TCGACG, the binding signal was 1.23 fold enrichment (6-mer frequency, TF over GST control) with FLI1; 1.14 fold enrichment (6-mer frequency, TF over GST control) in the assay with ELK1; 1.06 fold enrichment (6-mer frequency, TF over GST control) with GABPA; 1.04 fold enrichment (6-mer frequency, TF over GST control) with ERG; 1.1 fold enrichment (6-mer frequency, TF over GST control) with ELF1; 1.21 fold enrichment (6-mer frequency, TF over GST control) in the assay with EHF. The binding signal with SPIB was 1.05 fold enrichment (6-mer frequency, TF over GST control); with ELK3, 1.02 fold enrichment (6-mer frequency, TF over GST control).
Take AAGGTT: the binding signal was 1.09 fold enrichment (6-mer frequency, TF over GST control) with FLI1; 1.15 fold enrichment (6-mer frequency, TF over GST control) with ELK1; 1.13 fold enrichment (6-mer frequency, TF over GST control) with GABPA; 1.07 fold enrichment (6-mer frequency, TF over GST control) with ERG; 1.05 fold enrichment (6-mer frequency, TF over GST control) in the assay with ELF1; 1.1 fold enrichment (6-mer frequency, TF over GST control) with EHF. In addition, the binding signal in the assay with SPIB was 1.01 fold enrichment (6-mer frequency, TF over GST control); with ELK3, 1.12 fold enrichment (6-mer frequency, TF over GST control).
Turning to CGACGA, the binding signal with FLI1 is 1.19 fold enrichment (6-mer frequency, TF over GST control); with ELK1 it was 1.03 fold enrichment (6-mer frequency, TF over GST control); in the assay with GABPA it was 1.11 fold enrichment (6-mer frequency, TF over GST control); in the assay with ERG, 1.18 fold enrichment (6-mer frequency, TF over GST control); in the assay with ELF1 it was 1.09 fold enrichment (6-mer frequency, TF over GST control); in the assay with EHF it was 1.14 fold enrichment (6-mer frequency, TF over GST control). Also, the binding signal was 1.2 fold enrichment (6-mer frequency, TF over GST control) with SPIB and 1.2 fold enrichment (6-mer frequency, TF over GST control) with ELK3.
Turning to CCTGGG, the binding signal in the assay with FLI1 is 1.16 fold enrichment (6-mer frequency, TF over GST control); in the assay with ELK1 it was 1.18 fold enrichment (6-mer frequency, TF over GST control); in the assay with GABPA it was 1.15 fold enrichment (6-mer frequency, TF over GST control); with ERG, 1.16 fold enrichment (6-mer frequency, TF over GST control); with ELF1, 1.18 fold enrichment (6-mer frequency, TF over GST control); in the assay with SPI1, 1.11 fold enrichment (6-mer frequency, TF over GST control). In the assay with SPIB, the binding signal was 1.08 fold enrichment (6-mer frequency, TF over GST control).

(Values after PMC7862700, “An all-to-all approach to the identification of sequence-specific readers for epigenetic DNA modifications on cytosine”.)
